# Laboratory results published in PubChem BioAssay.
# Active and inactive are the calls of the source. Unless noted, how the calls were made is not given here.
# Key:
# [1] = anti-His antibody binders, primary screen, artefact control for SMM control protein annotation, biochemical, small-molecule microarray, 635 nm fluorescence (AID 1128); details: anti-His Alexa647 antibody binding, higher = more signal;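 further: score merges feature fluorescence with signal-to-noise for each printed compound spot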
# [2] = test system: Human papillomavirus type 1a E7 protein (residues 1-88); experiment: HPV1a E7 small-molecule binders, primary screen, biochemical, small-molecule microarray, residues 1-88, 635 nm (AID 1129); details: small-molecule microarray binding, fluorescence 635 nm; higher = more signal
# [3] = biological target: Focal adhesion kinase 1 (Homo sapiens) (UniProt Q05397); experiment: small-molecule microarray binders of FAK, primary screen, biochemical, 635/667 nm fluorescence, BSA, DTT (AID 1130); details: PTK2 binding, 635 nm fluorescence, higher = more signal;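 further: composite of spot emission at 667 nm and signal to noise over triplicate slides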
# Chain of Focal adhesion kinase 1 (Homo sapiens) (Q05397 whole entry, looked up): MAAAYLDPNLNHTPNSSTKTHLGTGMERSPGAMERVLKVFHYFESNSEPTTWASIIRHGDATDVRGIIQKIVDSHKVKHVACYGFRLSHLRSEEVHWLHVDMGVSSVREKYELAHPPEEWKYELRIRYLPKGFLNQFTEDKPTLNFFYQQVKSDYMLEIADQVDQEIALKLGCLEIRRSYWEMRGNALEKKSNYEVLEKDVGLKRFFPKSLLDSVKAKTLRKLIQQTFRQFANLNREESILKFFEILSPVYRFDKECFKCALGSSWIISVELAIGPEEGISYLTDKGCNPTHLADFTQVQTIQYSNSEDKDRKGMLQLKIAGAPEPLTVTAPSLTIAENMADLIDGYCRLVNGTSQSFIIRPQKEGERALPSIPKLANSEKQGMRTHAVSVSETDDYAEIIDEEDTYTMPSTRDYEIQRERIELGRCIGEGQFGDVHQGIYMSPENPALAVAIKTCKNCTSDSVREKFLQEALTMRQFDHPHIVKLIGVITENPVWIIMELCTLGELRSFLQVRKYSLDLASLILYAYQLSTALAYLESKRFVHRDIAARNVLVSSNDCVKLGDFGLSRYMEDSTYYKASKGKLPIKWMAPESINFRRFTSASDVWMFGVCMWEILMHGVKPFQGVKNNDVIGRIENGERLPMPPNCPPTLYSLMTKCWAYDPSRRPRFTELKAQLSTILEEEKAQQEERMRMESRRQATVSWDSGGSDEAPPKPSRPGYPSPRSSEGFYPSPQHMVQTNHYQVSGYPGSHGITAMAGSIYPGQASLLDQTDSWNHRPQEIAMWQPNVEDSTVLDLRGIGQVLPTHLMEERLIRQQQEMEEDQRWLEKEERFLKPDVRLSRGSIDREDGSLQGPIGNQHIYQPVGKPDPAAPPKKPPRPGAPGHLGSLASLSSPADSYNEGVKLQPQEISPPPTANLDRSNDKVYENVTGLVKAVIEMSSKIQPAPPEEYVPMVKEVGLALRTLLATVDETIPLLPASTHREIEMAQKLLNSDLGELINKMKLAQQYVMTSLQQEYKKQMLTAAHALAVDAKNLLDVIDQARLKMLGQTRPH
# [4] = test system: Fibrinogen (Alexa647-labelled); experiment: fibrinogen binders on compound microarrays, profiling panel, artefact control for SMM control-protein annotation, biochemical, small-molecule microarray, 635/667 nm fluorescence (AID 1131); details: fibrinogen-A647 binding fluorescence, higher = more signal;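 further: z-score merges 667 nm fluorescence with per-spot signal-to-noise over triplicate slides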
# [5] = biological target: Follistatin (Homo sapiens) (UniProt P19883); experiment: follistatin binders on small-molecule microarrays, primary screen, biochemical, small-molecule microarray, 635/667 nm fluorescence (AID 1132); details: FST binding, 635 nm fluorescence, higher = more signal
# Chain of Follistatin (Homo sapiens) (P19883 whole entry, looked up): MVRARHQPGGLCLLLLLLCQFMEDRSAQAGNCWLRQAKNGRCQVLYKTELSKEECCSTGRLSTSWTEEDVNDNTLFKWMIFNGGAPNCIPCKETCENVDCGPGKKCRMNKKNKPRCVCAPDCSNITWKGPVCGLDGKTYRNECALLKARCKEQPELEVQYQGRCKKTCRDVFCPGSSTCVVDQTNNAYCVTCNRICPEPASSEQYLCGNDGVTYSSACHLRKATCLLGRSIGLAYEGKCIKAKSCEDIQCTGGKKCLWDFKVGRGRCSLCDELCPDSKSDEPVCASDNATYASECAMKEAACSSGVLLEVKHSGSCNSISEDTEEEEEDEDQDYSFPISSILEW
# [6] = biological target: Fibroblast growth factor 2 (Homo sapiens) (UniProt P09038); experiment: FGF2 binders on small-molecule microarrays, primary screen, biochemical, small-molecule microarray, 635/667 nm fluorescence (AID 1133); details: small-molecule microarray binding, FGF2, fluorescence 635/667; higher = more signal
# Chain of Fibroblast growth factor 2 (Homo sapiens) (P09038 whole entry, looked up): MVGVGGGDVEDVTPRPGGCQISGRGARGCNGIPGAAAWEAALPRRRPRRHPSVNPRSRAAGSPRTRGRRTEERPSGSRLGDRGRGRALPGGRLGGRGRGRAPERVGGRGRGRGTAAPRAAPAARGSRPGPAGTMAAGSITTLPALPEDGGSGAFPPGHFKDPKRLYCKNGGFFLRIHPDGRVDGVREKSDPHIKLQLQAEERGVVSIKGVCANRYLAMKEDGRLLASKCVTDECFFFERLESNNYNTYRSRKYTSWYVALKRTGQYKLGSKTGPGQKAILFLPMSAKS
# [7] = mitochondrial membrane potential change in A549 cells, profiling panel, cell-based, JC-1 fluorescence, basal, 24 h, 100 nL (AID 1138); details: higher = more signal;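 further: A549 lung adenocarcinoma cells under basal conditions with no added stimulus; test concentration not given here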
# Lefty1 = Lefty1 binders on small-molecule microarrays, primary screen, biochemical, small-molecule microarray, 635/667 nm fluorescence (AID 1139); details: small-molecule microarray binding, fluorescence 635/667; higher = more signal
# [8] = test system: wheat germ agglutinin (Triticum aestivum), Alexa647-labelled; experiment: wheat germ agglutinin binders on compound microarrays, profiling panel, artefact control for SMM control-protein annotation, biochemical, small-molecule microarray, 635/667 nm fluorescence (AID 1140); details: WGA-A647 binding, 635 nm fluorescence, higher = more signal;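 further: score merges 667 nm feature emission with signal to noise over triplicate slides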
# [9] = biological target: Luciferin 4-monooxygenase (Photinus pyralis) (UniProt P08659); experiment: firefly luciferase enzyme inhibitors, primary screen, biochemical, luminescence, purified enzyme, 2006 set (AID 1141); details: SteadyGlo luminescence, 30 min, higher = more signal, called active from +8 up or from −8 down;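 further: cell-free assay with purified firefly luciferase at 100 ng per well in PBS; test concentration not given here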
# Chain of Luciferin 4-monooxygenase (Photinus pyralis) (P08659 whole entry, looked up): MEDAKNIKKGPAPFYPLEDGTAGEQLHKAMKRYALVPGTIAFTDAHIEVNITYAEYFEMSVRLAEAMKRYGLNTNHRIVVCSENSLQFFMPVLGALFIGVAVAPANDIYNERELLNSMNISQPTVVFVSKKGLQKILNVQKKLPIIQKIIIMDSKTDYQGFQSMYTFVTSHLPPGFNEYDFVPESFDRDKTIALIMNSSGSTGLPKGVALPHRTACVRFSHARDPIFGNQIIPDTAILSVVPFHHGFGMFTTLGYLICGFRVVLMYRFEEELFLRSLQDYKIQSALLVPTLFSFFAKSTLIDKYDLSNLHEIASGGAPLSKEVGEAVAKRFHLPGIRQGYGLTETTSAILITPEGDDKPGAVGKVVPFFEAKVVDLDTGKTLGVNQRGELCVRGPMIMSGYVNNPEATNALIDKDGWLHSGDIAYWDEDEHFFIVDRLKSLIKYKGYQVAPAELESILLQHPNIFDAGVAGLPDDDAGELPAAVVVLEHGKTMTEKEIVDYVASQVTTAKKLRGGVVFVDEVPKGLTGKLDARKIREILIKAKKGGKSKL
# [10] = test system: Wnt5a (protein binding on small-molecule microarray); experiment: Wnt5a binders on small-molecule microarray, primary screen, biophysical, 635/667 nm fluorescence (AID 1142); details: 635 nm fluorescence, higher = more signal;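 further: fluorescence read at 667 nm with signal to noise per printed feature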
# [11] = cell viability in Huh7 cells, primary screen, cytotoxicity control for HCV replication inhibitor project, CellTiter-Glo luminescence, basal, 48 h (AID 1143); details: Huh7 HCV replicon, higher = more signal, called active from +8 up or from −8 down;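 further: Huh7 hepatoma cells carrying a hepatitis C replication reporter with no stimulus; test concentration not given here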
# [12] = P. aeruginosa biofilm formation inhibitors, primary screen, PAO1 strain, BacTiter-Glo luminescence, LB-PBS (AID 1144); details: 12 h, higher = more signal
# [13] = CREB reporter modulators without forskolin, primary screen, cell-based, PC12, CRE-LacZ reporter, unstimulated (AID 1145); details: no forskolin, luminescence, 4.5 h, higher = more signal, called active from +8 up or from −8 down
# [14] = CREB reporter modulators under forskolin, primary screen, cell-based, PC12, CRE-LacZ reporter, forskolin-stimulated (AID 1146); details: luminescence, 4.5 h, higher = more signal, called active from +8 up or from −8 down;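 further: PC12 cells with 6xCRE LacZ reporter stimulated by forskolin 10 µM; beta-galactosidase reporter signal reflecting CREB driven transcription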
# [15] = biological target: Streptavidin (Streptomyces avidinii) (UniProt P22629); experiment: streptavidin binders on small-molecule microarray, primary screen, artefact control for SMM compound annotation, biophysical, 635/667 nm fluorescence (AID 1147); details: streptavidin binding, higher = more signal;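 further: signal reflects streptavidin binding to arrayed compounds as a control protein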
# Chain of Streptavidin (Streptomyces avidinii) (P22629 whole entry, looked up): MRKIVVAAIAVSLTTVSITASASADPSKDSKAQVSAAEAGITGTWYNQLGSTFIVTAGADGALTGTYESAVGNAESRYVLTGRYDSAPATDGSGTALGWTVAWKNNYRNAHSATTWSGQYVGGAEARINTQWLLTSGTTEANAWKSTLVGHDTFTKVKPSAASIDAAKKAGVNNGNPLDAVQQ
# [16] = small-molecule binders of probe aInhba, primary screen, biochemical, small-molecule microarray, 635/667 nm fluorescence (AID 1148); details: higher = more signal;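 further: score merges 667nm spot fluorescence with signal-to-noise for antibody binding to printed compounds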
# Torsin-1A (Homo sapiens) [17] = biological target: Torsin-1A (Homo sapiens) (UniProt O14656); experiment: torsin A binders from cell lysate, primary screen, small-molecule microarray, wild-type, 635/667 nm (AID 1149); details: COS7 hTOR1A-WT lysate, 635 nm fluorescence, higher = more signal
# Chain of Torsin-1A (Homo sapiens) (O14656 whole entry, looked up): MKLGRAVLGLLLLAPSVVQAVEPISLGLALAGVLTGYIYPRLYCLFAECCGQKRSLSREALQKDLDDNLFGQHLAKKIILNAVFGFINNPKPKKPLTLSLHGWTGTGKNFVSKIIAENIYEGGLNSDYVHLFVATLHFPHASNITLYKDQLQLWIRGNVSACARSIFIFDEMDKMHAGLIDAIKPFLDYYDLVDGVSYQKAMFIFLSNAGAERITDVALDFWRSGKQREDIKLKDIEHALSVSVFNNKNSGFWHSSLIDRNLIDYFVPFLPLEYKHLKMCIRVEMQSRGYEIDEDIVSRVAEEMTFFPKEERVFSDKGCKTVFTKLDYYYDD
# Torsin-1A (Homo sapiens) [18] = biological target: Torsin-1A (Homo sapiens) (UniProt O14656); experiment: small-molecule binders of mutant TOR1A in lysate, primary screen, cell lysate, small-molecule microarray, COS7 lysate, 635/667 nm fluorescence (AID 1150); details: COS7 hTOR1A mutant lysate, 635 nm fluorescence, higher = more signal;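 further: score pools 667 nm emission and signal to noise measuring lysate protein binding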
# [19] = test system: Sonic hedgehog protein (Shh); experiment: small-molecule binders of Shh protein, primary screen, biochemical, small-molecule microarray, 635/667 nm fluorescence (AID 1151); details: small-molecule microarray binding, 635 nm fluorescence; higher = more signal;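 further: Shh protein binding to compounds spotted on small-molecule microarray slides; score combines spot fluorescence intensity with signal-to-noise across triplicate slides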
SMILES,composite z-score [1],composite z-score [2],composite z-score [3],composite z-score [4],composite z-score [5],composite z-score [6],z-score [7],composite z-score (Lefty1),composite z-score [8],z-score [9],composite z-score [10],z-score [11],z-score [12],z-score [13],z-score [14],composite z-score [15],composite z-score [16],composite z-score (Torsin-1A (Homo sapiens) [17]),composite z-score (Torsin-1A (Homo sapiens) [18]),composite z-score [19]
CCC[C@@H]1[C@@H](Sc2ccccc2)[C@@H](C(=O)O)[C@H](c2ccc(C)cc2)N1S(=O)(=O)c1ccc(C)cc1,0.832,1.25,0.725,1.05,0.769,0.0754,-0.61,0.717,0.774,1.46 (inactive),0.664,-1.72 (inactive),-1.96 (inactive),-0.471 (inactive),-0.722 (inactive),1.67,0.0921,0.26,0.165,0.641
CCCCC(O)C1C=CC2C(=O)NC(=O)C2N1Nc1ccc(Cl)cc1Cl (stereo not given),2.42,0.32,0.474,-0.0628,0.413,-0.596,-1.16,-0.654,0.87,-1.31 (inactive),-0.188,-1.19 (inactive),-0.441 (inactive),0.819 (inactive),-0.123 (inactive),0.27,0.166,-0.58,0.571,-0.614
COCCOC(=O)N1C(=O)[C@@]2(c3cc(C#CCCO)ccc31)[C@H](C(=O)N1CCc3cc(OC)c(OC)cc3C1)[C@H]1C(=O)O[C@H](c3ccccc3)[C@H](c3ccccc3)N1[C@@H]2c1ccccc1OCCO,0.362,1.19,0.496,0.87,1.41,1.3,-0.976,1.3,0.603,0.151 (inactive),0.75,-1.84 (inactive),-0.652 (inactive),-0.89 (inactive),-0.251 (inactive),0.587,0.425,0.258,0.904,1.69
O=C1c2ccccc2[C@](Cc2ccccc2I)(C(=O)O)[C@H](c2ccc(CO)cc2)N1Cc1ccccc1,0.729,0.0602,2.7,0.303,-0.584,-0.42,0.068,-0.827,0.471,-0.443 (inactive),0.303,-2.39 (inactive),-0.718 (inactive),0.0548 (inactive),0.131 (inactive),0.201,0.0627,0.363,0.0706,-0.282
